Source: PubChem BioAssay (The Scripps Research Institute Molecular Screening Center)
An excerpt weighted towards active compounds, which were near 1.8% of everything screened.
LYPLA2 counter: LYPLA2 (human) inhibition in PME1 counter-screen | O95372 | recombinant LYPLA2, FP-Rh probe fluorescence polarization | inhibition, % at 5.9 µM | hit rate 0.38% among 320,000;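 active means inhibition above the screen-wide mean plus 3 SD, limit set per campaign, cut at about 26% in these data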;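 further: 0% = LYPLA2 with DMSO and 100% = wells lacking LYPLA2 enzyme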
LYPLA1 inh: blocks human lysophospholipase 1, a PME1 counter-screen | O75608 | recombinant LYPLA1, FP-Rh probe fluorescence polarization | inhibition, % at 5.9 µM | hit rate 0.16% among 320,000;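 active means inhibition above the mean of all tested compounds plus 3 SD, set per campaign, cut at about 14% in these data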;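 further: inhibitors block serine hydrolase probe labeling of LYPLA1 so polarization falls; 0% = enzyme with DMSO and 100% = wells lacking LYPLA1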
GSTO1 counter: counter-screen for RBBP9 inhibitors: inhibitors of human GSTO1; P78417; recombinant GSTO1, activity-based probe fluorescence polarization; inhibition, % at 5.96 µM; hit rate 1.1% among 300,000; AID 1974;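 active means inhibition above the campaign mean inhibition plus 3 SD, cut at about 35% in these data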;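 further: 0% = GSTO1-1 with DMSO and 100% = wells lacking GSTO1-1 enzyme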
Fam108B counter: Fam108B inhibition, counter-screen for RBBP9 inhibitors | inhibition, % at 9.51 µM | recombinant Fam108B, FP-Rh probe fluorescence polarization | AID 1947 | hit rate 0.33% among 300,000;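 active means inhibition above the screen mean inhibition plus 3 SD, computed separately per campaign, cut at about 18% in these data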;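 further: inhibitors lower polarization as less probe binds the enzyme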
PAD4 FP inh: inhibitors of human PAD4; recombinant PAD4, RCA probe fluorescence polarization; hit rate 0.41% among 330,000; inhibition, % at 6.36 µM;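 active means percent inhibition above a cutoff equal to the mean of all tested compounds plus 3 SD, cut at about 15% in these data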;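 further: 0% = PAD4 with RCA probe and DMSO and 100% = probe without PAD4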
PME-1 primary: blocks human protein phosphatase methylesterase 1; recombinant PME-1, FP-Rh probe fluorescence polarization; inhibition, % at 5.9 µM; hit rate 0.53% among 320,000; AID 2130;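 active means inhibition above the campaign mean of all compounds plus 3 SD, cut at about 26% in these data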;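 further: competitive labeling of PME-1 active site by serine hydrolase directed probe; 0% = PME-1 with DMSO and 100% = wells lacking PME-1 enzyme; inhibitors block probe labeling so polarization falls and inhibition rises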
Target sequence (Q9Y570 whole entry, looked up): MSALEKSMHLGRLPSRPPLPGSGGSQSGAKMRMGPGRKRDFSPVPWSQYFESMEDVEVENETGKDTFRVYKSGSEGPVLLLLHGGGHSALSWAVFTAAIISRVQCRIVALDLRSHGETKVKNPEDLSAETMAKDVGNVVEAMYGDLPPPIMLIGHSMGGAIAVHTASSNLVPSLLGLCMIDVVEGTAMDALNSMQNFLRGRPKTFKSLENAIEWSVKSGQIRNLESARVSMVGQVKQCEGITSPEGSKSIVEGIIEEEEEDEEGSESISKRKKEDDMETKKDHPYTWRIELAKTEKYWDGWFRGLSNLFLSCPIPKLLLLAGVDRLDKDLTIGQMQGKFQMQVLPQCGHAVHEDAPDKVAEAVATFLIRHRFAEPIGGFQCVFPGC
* marks the source's active call; other numbers are inactive results; nt = not tested or not shown.

SMILES | LYPLA2 counter | LYPLA1 inh | GSTO1 counter | Fam108B counter | PAD4 FP inh | PME-1 primary
Cc1ccc(-n2c3nc(=O)[nH]c(=O)c-3cc3cc([N+](=O)[O-])ccc32)cc1 | 2.5 | 3.6 | 15.5 | 15.3 | -0.5 | 62.9*
COc1ccc(Nc2cnn(-c3nc4ccccc4s3)c(=O)c2Cl)cc1 | 11.4 | -2.8 | -5.3 | 1.6 | -2.6 | 29.1*
NC(=O)C1CCN(C(=O)C2CC(=O)N(Cc3ccccc3)C2)CC1 (stereo not drawn) | -0.5 | -0.1 | nt | nt | 0.1 | -1.0
N#CCC(N)=C(C#N)C#N | -0.5 | 1.6 | 78.8* | -0.8 | -13.0 | -7.8
COc1cc(/C=N/NC(=O)c2ccc(Cn3cc([N+](=O)[O-])cn3)o2)cc(Br)c1O | -2.6 | -1.9 | -5.8 | -0.5 | -8.1 | 0.5
Cc1ccc(NC(=O)/C(C#N)=N/Nc2ccc(C(=O)O)cc2)c(C)c1 | -4.2 | -0.2 | -3.9 | -2.3 | -1.4 | -4.8
CC(C)CC(=O)NC(c1ccccc1Cl)c1c(O)ccc2ccccc12 (stereo not drawn) | -5.6 | -10.5 | -2.1 | 9.1 | 0.3 | 46.9*
Cc1cc(C)c(OCC(=O)N(C)CC(=O)Nc2ccc(N3CCOCC3)cc2)c(C)c1 | 0.9 | 1.7 | 10.4 | 1.6 | 3.9 | 2.5
CCC(C)c1ccc(NC(=O)Nc2cccnc2)cc1 (stereo not drawn) | -2.7 | -13.2 | -2.5 | -0.9 | -0.5 | -30.8
Cc1ccc(NC(=S)NNc2ccc(C(=O)O)cc2[N+](=O)[O-])cc1C | 12.5 | 0.6 | 35.6* | 5.1 | 1.3 | 12.7
O=c1c2ccccc2c(C=NC2CCN(Cc3ccccc3)CC2)c(O)n1Cc1ccc2c(c1)OCO2 | -3.7 | -0.9 | -8.7 | -2.2 | -1.9 | -7.3
COc1ccc(-c2nc3ccccc3nc2-c2ccc(OC)cc2)cc1 | -2.9 | -5.3 | 5.5 | -0.3 | 1.1 | 0.9
NS(=O)(=O)c1ccc(CCNC(=O)COC(=O)Cc2c(F)cccc2Cl)cc1 | 6.5 | 2.4 | 0.3 | -4.4 | -1.6 | -3.7
Cc1ccc(NC(=S)NNc2ccc([N+](=O)[O-])cc2S(=O)(=O)Nc2ccccc2C(=O)O)cc1C | -5.5 | -8.4 | -144.5 | 8.8 | 1.3 | 48.4*
COc1ccc(CNC(=O)C2CCN(S(=O)(=O)c3ccc4c(c3)C(C)(C)C(=O)N4C)CC2)cc1 | -0.3 | -2.9 | 0.1 | 3.5 | 2.8 | -7.4
Cc1ccc(N/N=C(\C#N)C(N)=S)c(C)c1 | 3.6 | -3.0 | -6.0 | 5.3 | 0.9 | 93.0*
O=C(NCCCO)NC12CC3CC(CC(C3)C1)C2 | 0.8 | -0.5 | 10.9 | -3.5 | -3.2 | -1.7
COC/C=C/C1=CC2=CC(=O)C(C)(OC(=O)c3cnc4ccccc4n3)C(=O)C2=CN1C1CCCCC1 (stereo not drawn) | -3.5 | -5.0 | 35.5* | 10.0 | 0.2 | 3.4
CCN(CC)c1ccc(N=Cc2ccccc2[N+](=O)[O-])cc1 | 3.7 | 3.6 | 68.8* | 6.8 | 8.2 | 4.6
O=c1cc(-c2c(F)c(F)c(F)c(F)c2F)oc2c(F)c(F)c(F)c(F)c12 | -55.7 | -30.9 | -0.9 | -20.0 | 46.1* | -58.6
COC(=O)/C(=C(/F)Sc1cc(C)c(O)c(C)c1)C(F)(F)F | -11.2 | -2.9 | 7.9 | -3.0 | 15.8* | -5.8
CCC1Sc2ccc(S(=O)(=O)CCC(=O)Nc3ccc(OC(F)(F)F)cc3)cc2NC1=O (stereo not drawn) | -1.7 | -6.3 | 8.3 | -6.7 | -0.7 | 26.4*
Oc1cccc(/C=N/Nc2cc(N3CCOCC3)nc(N3CCOCC3)n2)c1 | -0.8 | -3.3 | 1.7 | 1.8 | -4.5 | 2.6
C/C(=N\NC(=O)CSCc1ccccc1Cl)c1cc(O)ccc1O | 3.5 | -2.4 | 40.4* | 4.1 | -11.8 | 4.6
CCCCN(CCCC)CCNC(=O)c1cn(CC)c2ccc(S(=O)(=O)N3CCc4ccccc4C3)cc2c1=O | 2.9 | -1.7 | -3.6 | 7.1 | 5.3 | 58.7*
CN1CC=C2C(C#N)=C(N)C(C#N)(C#N)[C@H](c3cccs3)[C@H]2C1 | 3.1 | 3.0 | 10.5 | -2.5 | 7.5 | 5.8
CCCc1cc(=O)[nH]c(SCC(=O)N2CCCC2=O)n1 | 4.3 | -0.6 | -6.5 | 1.3 | -4.7 | 3.6
Cc1ccc2nsnc2c1NS(=O)(=O)c1c(C)ccc2nsnc12 | 3.5 | 0.1 | 16.8 | -2.7 | -5.9 | 31.5*
Cc1cccc(Nc2nnc(SC/C(O)=C(\C#N)c3nc4ccccc4[nH]3)s2)c1C | 6.5 | 0.5 | 3.0 | 5.8 | -3.2 | 81.9*
CCC(C)NC(=O)c1cn(CC)c2cc(N3CCN(C(=O)c4ccco4)CC3)c(F)cc2c1=O (stereo not drawn) | -2.6 | -3.2 | -5.8 | -7.1 | -1.9 | 4.4
